Source: PubChem
The entries come from a sample that favours hits as a whole.
CD40 NFkB inh = CD40 pathway inhibition in BL2 cells | BL2 NF-kB luciferase reporter, CD40L-induced, 4 h | 83,000 compounds, 0.94% hits | inhibition, % at 10 µM | AID 1053188;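 active = mean inhibition of at least 50% with a set share of replicates also reaching that level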;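 also: 0% = neutral control wells and 100% = IKK inhibitor VII at 50 µM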
Numbers without * were called inactive; ! = not active in a repeat; [ ] = another dose, or the depositor's remark.

SMILES	CD40 NFkB inh
CC(=O)Nc1ccc2c(c1)C(=O)N(C)C[C@@H](C)[C@@H](CN(C)C(C)=O)O2	-5
CCOC(=O)c1c(-c2ccc(C)o2)csc1N	3
CO[C@H]1CN(C)C(=O)c2ccc(NC(=O)C3CCC3)cc2OC[C@H](C)N(C)C[C@@H]1C	3
CC(=O)Nc1ccc2c(c1)C(=O)N(C)C[C@@H](C)[C@@H](CN(C)C(=O)OC(C)(C)C)O2	-7
COc1ccc(NC(=O)N2C[C@@H]3N[C@H](C2)C3c2ccc(-c3ccncc3)cc2)cc1 (some centres not stated)	-4[25 µM]
C[C@@H]1CC(=O)N[C@@H](c2ccccc2)C/C=C\C[C@H](c2ccccc2)NC1=O	-3[25 µM]
N#Cc1cccc(-c2ccc3c(c2)[C@@H]2[C@@H](CCN2C(=O)CN2CCOCC2)[C@H](CO)N3)c1	-12[25 µM]
COc1ccccc1CNC(=O)C[C@@H]1C[C@@H]2c3cc(NC(=O)C4CCC4)ccc3O[C@@H]2[C@H](CO)O1	-10[25 µM]
N#C[C@@H]1[C@@H](c2ccccc2)[C@@H](CO)N1C(=O)c1ccccc1F	19[25 µM]
N#C[C@H]1[C@H](c2ccc(C#Cc3ccccc3F)cc2)[C@@H](CO)N1C(=O)C1CC1	50*[25 µM]
C[C@H]1CNC(=O)[C@H](Cc2ccc(C(F)(F)F)cc2)CCn2nncc2COC1	0[25 µM]
C[C@H]1CN([C@@H](C)CO)C(=O)c2c(c3ccccc3n2C)-c2ccccc2CO[C@H]1CN(C)Cc1cccc2c1OCCCO2	-10[25 µM]
CCCNC(=O)N1CC2(CCN(Cc3nccs3)CC2)c2c([nH]c3cc(OC)ccc23)[C@H]1CO	-10[25 µM]
C[C@H](NC(=O)[C@@H]1[C@@H](CO)[C@@H]2Cn3c(ccc(-c4ccccc4F)c3=O)[C@H]1N2)c1ccccc1	3[25 µM]
C[C@@H]1CN([C@H](C)CO)C(=O)Cc2cc(NS(C)(=O)=O)ccc2O[C@@H]1CN(C)Cc1ccc(C(=O)O)cc1	-1
CC(C)NC(=O)N1[C@H](CN(C)C(=O)c2ccccc2)[C@@H](c2ccccc2)[C@@H]1CO	-3
COCC(=O)Nc1ccc2c(c1)C(=O)N(C)[C@@H]1CC[C@H](CC(=O)NCCCN(C)C)O[C@@H]1CO2	-41[25 µM]
Cc1ccc(S(=O)(=O)N[C@H]2CC[C@H](CCNC(=O)C3CCCCC3)O[C@H]2CO)cc1	-3
N#C[C@H]1[C@H](c2ccc(C#Cc3ccc(F)cc3)cc2)[C@H](CO)N1C(=O)C1CCC1	28[25 µM]
COCCNC(=O)C[C@H]1CC[C@@H]2[C@@H](COc3ccc(NS(=O)(=O)c4ccc(Cl)cc4)cc3C(=O)N2C)O1	6[25 µM]
COc1cc(N(C)C)ccc1C=c1c2ccccc2n2c1cc(-c1ccccc1)[n+]2C	101*
CS(=O)(=O)N1C[C@@H]2C(c3ccc(Br)cc3)[C@H](C1)N2Cc1ccc(F)cc1 (some centres not stated)	11
C[C@@H]1CN([C@H](C)CO)C(=O)c2cc(NC(=O)Nc3ccc(C(F)(F)F)cc3)ccc2O[C@@H](C)CCCCO[C@@H]1CN(C)CC1CCCCC1	43[25 µM]
CCOCCCNC(=O)/C(C#N)=C/c1ccc(Cl)c([N+](=O)[O-])c1	73*
O=C(Nc1ccc2c(c1)OCCO2)c1ccc2ccccc2n1	-42
SMILES	CD40 NFkB inh
C[C@@H]1CN([C@@H](C)CO)C(=O)c2c(c3ccccc3n2C)-c2ccccc2CO[C@@H]1CN(C)S(=O)(=O)c1ccc([N+](=O)[O-])cc1	31[25 µM]
c1ccc2c(Nc3nc(-c4ccncc4)nc4ccccc34)cccc2c1	18
CCCCCCCC/C=C/CCCCCCCC(=O)NC(CO)Cc1ccc(O)cc1 (configuration not stated)	8[25 µM]
C[C@H]1CN([C@@H](C)CO)C(=O)c2c(c3ccccc3n2C)-c2ccccc2CO[C@H]1CN(C)Cc1ccc(C(=O)O)cc1	0
N#C[C@@H]1[C@@H](c2ccccc2-c2ccccc2)[C@@H](CO)N1C(=O)NC1CCCC1	53*[25 µM]
CN(C)c1ccc(C=c2c3cc([N+](=O)[O-])ccc3n3c2cc(-c2ccccc2)[n+]3C)cc1	91*
C[C@@H]1CN([C@H](C)CO)C(=O)c2c(c3ccccc3n2C)-c2ccccc2CO[C@@H]1CN(C)Cc1cccc(C(F)(F)F)c1	37[25 µM]
CC(C)NC(=O)N1C[C@@H]2[C@H](c3ccccc31)[C@H](CO)N2C(=O)c1cccnc1	-6[25 µM]
Cn1cnc([N+](=O)[O-])c1Oc1ccccc1	12
O=C(CN1CCN(Cc2ccccc2)C1=O)NCc1cccs1	0
O=[N+]([O-])c1ccc(CS(=O)c2ccccc2)cc1 (configuration not stated)	-6
COc1ccc2c3c(n(C)c2c1)[C@H](CO)N(C(=O)C1CC1)CC31CCN(C(=O)C2CCOCC2)CC1	5
CN(C)C(=O)c1ccc(-c2ccc(C3[C@@H]4CN(C(=O)C5CCCC5)C[C@H]3N4)cc2)cc1 (some centres not stated)	9
C[C@@H]1CN([C@@H](C)CO)C(=O)c2c(c3ccccc3n2C)-c2ccccc2CO[C@H]1CN(C)Cc1ccccc1	49*
COc1ccc2cc(-c3cc(C(=O)O)c4ccccc4n3)ccc2c1	83*
N#C[C@@H]1[C@H](c2ccc(C#Cc3cccc(F)c3)cc2)[C@@H](CO)N1C(=O)C1CCC1	99*
COc1cccc(/C=N/Nc2ccc(C(=O)O)cc2)c1O	96*
CC(C)NC(=O)N1CC(=O)N2[C@H](C1)[C@H](c1ccc(/C=C/c3ccccc3)cc1)[C@@H]2CO	0[25 µM]
O=C(NC1CCCCC1)[C@@H]1[C@@H](CO)[C@@H]2Cn3c(cccc3=O)[C@@H]2N1CCc1ccccc1	17
CC(C)C(=O)NC(c1ccco1)c1ccc2cccnc2c1O (configuration not stated)	-36
Cc1ccc2nc(N(CCN3CCOCC3)C(=O)CCS(=O)(=O)c3ccccc3)sc2c1	-33
C[C@H](CO)N1C[C@H](C)[C@@H](CN(C)C(=O)C2CCOCC2)Oc2ncc(C#CCc3ccccc3)cc2C1=O	41[25 µM]
O=C(Nc1nccs1)[C@@H]1[C@@H](CO)[C@@H]2Cn3c(cccc3=O)[C@H]1N2C(=O)C1CC1	-9[25 µM]
CCc1csc(N2[C@H](C#N)[C@@H](c3ccc(-c4ccc(F)cc4)cc3)[C@@H]2CO)n1	19
O=C(NC1=NCCS1)c1ccc(OCC2CCCO2)cc1 (configuration not stated)	6
SMILES	CD40 NFkB inh
CCC1=C(CC2NCCc3ccccc32)CC2c3cc(OC)c(OC)cc3CCN2C1 (configuration not stated)	55*
COc1ccc(S(=O)(=O)Nc2ccc3c(c2)C(=O)N([C@@H](C)CO)C[C@@H](C)[C@H](CN(C)Cc2ccc(C(F)(F)F)cc2)OCCCC[C@H](C)O3)cc1	28[25 µM]
O=C(Nc1ccccc1F)N1CC(=O)N2[C@H](CO)[C@H](c3ccc(-c4cccnc4)cc3)[C@@H]2C1	-8[25 µM]
O=C(COc1ccc2c(c1)OCO2)Nc1nccs1	47*
CO[C@H](CN(C)C(=O)c1ccccc1F)[C@@H](C)CN([C@H](C)CO)S(=O)(=O)c1ccc(F)cc1	9[25 µM]
CO[C@H]1CN(C)C(=O)c2cc(NC(=O)NC3CCCCC3)ccc2OC[C@@H](C)N(C)C[C@H]1C	8
CC(=O)Nc1ccc(C(=O)COC(=O)C2CC3CCCC(C2)C3=O)cc1 (configuration not stated)	-5
C#C[C@]1(O)CC[C@H]2[C@@H]3CCc4cc(OC)ccc4[C@H]3CC[C@@]21C	10
O=C1CCCCn2cc(nn2)COC[C@H](c2ccccc2)N1	1
O=C(NC1CCCCC1)N1CC(=O)N2[C@H](C1)[C@H](c1ccc(-c3cccnc3)cc1)[C@@H]2CO	3
COc1cccc(-c2ccc([C@H]3[C@@H](C#N)N(C(=O)c4ccccn4)[C@H]3CO)cc2)c1	-28
CCc1ccc(C(=O)COC(=O)CNC(=O)C2CCCCC2)cc1	66*
CCOC(=O)Cn1cnc2sc3c(c2c1=O)CCC3	56*
Cc1c(C(=O)OC2CCCC2C)[nH]c2c1C(=O)CCC2 (configuration not stated)	-57
